# From the supplement of paper PMC12632987
# Whole data set: some 4,500 sequences, median “median log2 fold change of GCK-ALFA target abundance (FLAG IP / Myc IP barcode read proportion)” near 0.078, cut for the lowest 2% near -0.6. The entries come from a sample that favours the lowest values as a whole.
# B1: GBRAP_52_6035 (protein)
# chain: MEERMRELARRIVELLLAGREEEARRLIREAVETLSEEELKLLGEELARLAREAAPEDLDAIMEAAFLLADALEEGGYDEVLADDLLARVAAAAVANLQA
# B2: GBRAP_52_6034 (protein)
# chain: MRERMRRLAEEAVALALAGDEEGAKALIKEAVETLSEEELKLLGEELARLAREAAPEDLDAIMEVAFWLADALIEAGYDEVFADDLEARVARAAVENLQA
# B3: GBRAP_52_6042 (protein)
# chain: MEERMRELAEEILALYLEGREEEARKLIREAVETLSEEELKLLGEALAELAREAPPEHLDAYMQAAFDLADALEEAGYDEVLADDLEARVAAAAVENLKR
# B4: GBRAP_160_4751 (protein)
# chain: SEALKKLKEEVKKIFEEGIEMLKEVPAEEAPTVLRGVMGEVLMEVFSSEAASDELEEEVGEVVDKAEAEAAANANAPVEYHIELLEKAKKEILEIIEKEI
# B5: GBRAP_52_6275 (protein)
# chain: MEEEAERLAEEFIRVALEGSEEEIREFARRLVEEKSEELIARVLEIVVEKAEELNAEEIEKLLEAVLILEGELEEAGRDPLPAQDAAARLAKLHEEKLKE
# B6: GBRAP_78_6606 (protein)
# chain: EVEELLEEAIELLSKAAKLLKELPPEVRDELMDLLVEAMSLLLESIEEGPNLKLLEEALKHVEEAIELLKKEKTPEAEKIIKLLEEAKEKIEKAIKLLKK
# B7: GBRAP_184_5238 (protein)
# chain: KVLEVTVEAADAEELRAKLEAVFAEAEAAGARVRLDVLVEELTPEKVDVLTEEIARMAAAGLLDLVEVTSSTPIAEEHIDRLVAAADAAGVRLVIAEPDE
# B8: GBRAP_57_6464 (protein)
# chain: MSPLEKALEHFEKAIKLIEEGASLEEILEEVEKGLEELDHTLLLDILLLLDPSARSDLSREELRERLLELVRRYLEEKGREEALKALKLMAGQVEMALTE
# B9: GBRAP_125_3136 (protein)
# chain: KRAALLALAEALARAMGFSEEEIAEIRRLAEAHDPAQTIVAIFLAAGAEEAAELAAEVLDKLSEEEIAALRALAEAARDLPLEEAVARLLAALKEAKAKL
# B10: GBRAP_52_6252 (protein)
# chain: MRARLRADAREILELVKEGREEEARRLAREIAETYNEEELRLFIDEFAALAAEAPKEDIDDVWRAAEILAEALEEAGWEEVLVDDALARTAAALVKVEAK
# B11: GBRAP_184_5187 (protein)
# chain: MVVEEELEIEDVAEARAKIAAIGERIAGKKAKLRVIVKAKKITVEIARTIMEGLGAIKAAGNATDITVELVGEMSEEVIDTAVELAKKAGIRVVIAMSEE
# B12: GBRAP_11_2656 (protein)
# chain: KKEAYKKAAELAEEAAKALQKLIEEGVDDEELIEKLRKLIEELKKLAEEELDEADKKEVEVVVELFEEFLADEENRLQLAEELLAGLRVLAGNFQLKADE
# B13: GBRAP_84_7006 (protein)
# chain: EREEEIVKLTKEILEKGSIELKALLLTYLILKNENKAATLALNDLLKEDPEAAVEALDRATEAYEEGKEEEVEKELKEKAKKEGKEVAELVEKLIKLLEE
# B14: GBRAP_84_7005 (protein)
# chain: SREEEIVEITAEILEKASIETKALLLTYLILKNANKAATLALNDLLEEDPEAAVEALDRATEAYEEGKEEEVEKELLEKAKEEGEELAELVERLLELLKE
# B15: GBRAP_84_7007 (protein)
# chain: SREQEILEITNKILEKGSIELKKKLLTYLILKNENKAATLALNYLLEEDPEAAVEALDEATEAYEEGKEEEVRKELLELAKKEGEEVYALVEELLELIDE
# B16: GBRAP_166_4935 (protein)
# chain: SLEKIYEETKKKVIELAKKALTADEEERIDLAIEIEELLKEAKEKGLTPEQLKEILLEALKELEEDPEVAEFLLRMILAASEMDEELQDVILEALEEFKK
# B17: GBRAP_128_3437 (protein)
# chain: AQEELLQEALELLDEIVESDVETAAELAKQLAELLGQLDEESRDEVVEYFEEKAKELTEEKLEAVADALREQVPQLDADTANAVNEMIVILGEQILELEE
# B18: GBRAP_160_4322 (protein)
# chain: KEELEELEKRIKEIAEEAKKMIKGQSAEEKITIVKVALGDIILEVESNPAVSDELEDKVAEIADAAEAYLDAHPDLSEEEVIALLEEAVKKILELIKEEK
# B19: GBRAP_137_3640 (protein)
# chain: MKVTIRVERHEDLVEITITVDDPEKAEEVAELITDLAVAHGALAISVEIKEDGTLEAVIWVPVERAEALIAAIVDALQSKFGATVTVEDLDTGEVRTYTP
# B20: GBRAP_184_5202 (protein)
# chain: AIVERTIEFENEEELKEKLKELLEELKGFKGTVYIHVEAPEITEEMAKLLIEFVKEIKENGYATEIIVDIEGEVSEEVRDLLLDEFAKIGAKVVIALSEE
# B21: GBRAP_11_2682 (protein)
# chain: RKEALERAAELAERAAELAERLLEEGVDNEELLEELRRALEELRRLVKEHLDEAHRTLVEIAEEELEEALADPENAAAHIERLLAAARVLRYNLEEELEE
# B22: GBRAP_125_3139 (protein)
# chain: MKAELLALAEALARALGYSEEEIAELRRLGEAHDPAQTIIAILLAEGFEELAELAREVLPKLTPEEIAELRALAESLRDKSREELRAALLAKLKELKAKQ
# B23: GBRAP_128_3300 (protein)
# chain: MDPALRAEVEALVETIRTGDPAARRAAAEALAALMGSVNDEDAEAIADIIEAAIPELSAEALEILADVLDAARPQLTPEKAALAADVASAALLAAEELAE
# B24: GBRAP_52_6059 (protein)
# chain: MEERIEELARRIAEAIAAGDLERALELLRRAIKELSVEEIRRMLELAAERVAKLGEEAHERFVELLEEAEELMKEAGISEEEAELIVGDAEAALARAVAA
# B25: GBRAP_52_6153 (protein)
# chain: ARERAREYAEAFVAAVKAGDEERARAIMEEIAATLNDEEIELFLEEVARLVEGLTPEERERVVEAVLEFEDIAVAAGHDEELLSYHTARVAGAAYDALQK
# B26: GBRAP_52_6154 (protein)
# chain: MEERAREYAERFVAAVKAGDEEEARAIMEEIAATLDDEEIALFLEHVAELVAGLSPEDRERVVEAVLEFEDIAEAAGHDPELLSYHTARVAGAAYAALQA
# B27: GBRAP_52_6151 (protein)
# chain: AAARAAAYAREFVAAVRAGDEEKARAIMKEIAATLDDEEIALFLREVARLVAGLSPEDRERVVEAVLEFEDIAVAAGHDEDILSYETARVAGAAYEALQR
# B28: GBRAP_64_6479 (protein)
# chain: NEEIEELLEELLEAARRLLALFERENPELAPEAQEIVDLLEEAKTASLEERLDLVLEVTDRLHALLRDPRVTPEQRDALLEALDLAMALAALLAEEVEKE
# B29: GBRAP_80_6846 (protein)
# chain: AAARLAAELAALKALLPEVAEDAKEAVALARELGVPDADIADYLAALNELAKLDPELAAALLKELLADLREEKAEGDSENALAVVRGYTGEALMEAEELE
# B30: GBRAP_80_6856 (protein)
# chain: AAAALAAALAALKALLPEVAEDAKEIVEIARELGVPDADIADLMEALAELAKVDPELAAELIKELLEELKEEKERGDAERALAVVRGYAGEALMLAEELE
# B31: GBRAP_80_6848 (protein)
# chain: AEERLAAALAALEALLPEVAEEARELVALARELGVPDEEIAAFLEALNELAKLDPELAAELIREALEDMKELKEEGDSENALAVVRGYTGDALMAAEELE
# Molecular target: GABARAP, O95166
# Assay: median log2 fold change of GCK-ALFA target abundance (FLAG IP / Myc IP barcode read proportion) (log2 ratio); each designed protein is fused to an ALFA-tag nanobody in HEK293 cells to bring the named protein to FLAG-tagged glucokinase (GCK); Myc marks an untargeted standard; higher = target protein stabilised (more abundant)
# Conditions: target protein: 3xFLAG-MCP-GCK-ALFA reporter; HEK293 landing pad (RPLP)
# In short: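 HEK293 landing-pad cells received a recombined binder library fused to the ALFA nanobody and were induced with 2 μg mL^−1 doxycycline, then transfected with a plasmid encoding a FLAG-tagged target and a Myc-tagged standard. Lysates were collected after 48 h for anti-FLAG and anti-Myc immunoprecipitation, and the circular RNA barcodes were reverse transcribed, amplified and sequenced. Target abundance for each binder is the median log2 ratio of FLAG to Myc barcode read proportions. Barcodes had to reach a proportion of at least 10^−7 in both replicates, each binder needed at least 3 barcodes per replicate, a pseudocount of 10^−6 was applied, and the two replicates were pooled.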
# Chain of GABARAP, O95166 (O95166 whole entry, the tested form may be a part): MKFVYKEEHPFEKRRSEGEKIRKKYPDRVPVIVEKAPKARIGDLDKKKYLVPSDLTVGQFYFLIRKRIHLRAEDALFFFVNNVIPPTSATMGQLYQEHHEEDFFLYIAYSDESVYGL
row,Binder,median log2 fold change
1,B1,-0.612
2,B2,-0.573
3,B3,-0.435
4,B4,-0.117
5,B5,0.0823
6,B6,-0.743
7,B7,0.168
8,B8,0.249
9,B9,-0.351
10,B10,-0.272
11,B11,0.57
12,B12,0.336
13,B13,-0.666
14,B14,-0.259
15,B15,-0.316
16,B16,0.184

row,Binder,median log2 fold change
1,B17,-0.0498
2,B18,0.161
3,B19,-0.0441
4,B20,-0.159
5,B21,-0.882
6,B22,0.207
7,B23,-0.00271
8,B24,0.0176
9,B25,-0.742
10,B26,0.0811
11,B27,0.0301
12,B28,-0.254
13,B29,-0.698
14,B30,-0.242
15,B31,-0.203
